Each structure is given as a SMILES string. This is part of a sample that, as a whole, favours compounds with a hit. Of some 83,000 tested, about 20% had one in any assay.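 Single-concentration screen, 48 h exposure, 96-well plates. Endpoint: percent growth. Below 10 = active.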 Calls of active or inactive are those of the source.

Consider 33 compounds from PubChem BioAssay (NCI).

This assay relates to HL-60(TB) leukemia. Nature of the assay: NCI-60 one-dose screen, 48 h (100 = growth as untreated, 0 = no growth, -100 = all killed). Conditions: 10 µM unless noted.
For `O=S(=O)(NCCCNc1nccc(-c2[nH]c(-c3ccccc3)nc2-c2ccc(F)c(O)c2)n1)c1ccc(C(F)(F)F)cc1`, the growth is -3% (active).
`O=c1[nH]c2ccc(Cl)cc2cc1CSc1ccccc1Nc1nccc(-c2ccc(Cl)cc2)n1`: the growth is 78.5% (inactive).
As for `O=S(=O)(NCCCNc1nccc(-c2[nH]c(-c3ccccc3)nc2-c2ccc(F)c(O)c2)n1)c1ccccc1`, the growth is 90.6% (inactive).
Consider `COc1ccc(N2C(=O)c3cc(Cl)ccc3NC2SCc2ccccc2)cc1` (stereo not drawn), for which the growth was 114% (inactive).
As for `CC1(C)CC[C@]2(C(=O)O)CC[C@]3(C)C(=CCC4[C@@]5(C)C[C@@H](O)[C@@H]6OC(c7ccccc7O)OC[C@@]6(C)C5CC[C@]43C)C2C1` (stereo partly drawn), the growth was 38% (inactive).
Then `CCn1c(SCC(=O)Nc2cccc(C(=O)/C=C/c3ccc(C)cc3)c2)nc2ccccc2c1=O`, with 92% (inactive); and `C=C1CC[C@H]2[C@@](C)(CCC3OC(c4ccc(OCc5cn(C6CC(OC(C)=O)C(OC(C)=O)C(COC(C)=O)O6)nn5)cc4)OC[C@]32C)[C@@H]1/C=C/C1=CCOC1=O` (stereo partly drawn), with 56.2% (inactive).
As to `CC(=C(c1ccc(OCCN(C)C)cc1)c1ccc(OCCN(C)C)cc1)c1ccc(Cl)cc1`, the growth was -53.5% (active).
Consider `COc1cc(-c2nc(-c3ccccc3)[nH]c2-c2ccnc(NCCCNS(=O)(=O)c3cccc(F)c3)n2)ccc1Cl`, for which the growth is 55.1% (inactive).
In the case of `Nc1cc(F)ccc1NC(=O)c1ccc(NC(=O)C/C=C/c2cccnc2)cc1`, the growth is 13.4% (inactive).
Take `Cc1ccc(Cc2cnc(NC(=O)/C(C#N)=C/c3ccc(-c4ccc(Cl)cc4)o3)s2)cc1`: the growth was 88.5% (inactive).
In the case of `CN1CCN(Cc2ccc(NC(=O)c3cncc(C#Cc4cnc5ccc(NCCCO)nn45)c3)cc2C(F)(F)F)CC1`, the growth is -8.59% (active).
For the compound `O=C(CN1CCN(c2cc(=O)n(-c3ccccc3)c3ccccc23)CC1)Nc1nc(-c2ccc(Cl)cc2)cs1`, the growth is 26.2% (inactive).
The result for `CN1c2ccccc2Sc2cc(C=C(C#N)C#N)ccc21` reads 92.6% (inactive); that for `CC(C)(C)OC(=O)N1C(=O)c2c(c3c4ccccc4[nH]c3c3ccc4ccccc4c23)C1=O`, 39.6% (inactive); that for `CNC(=O)Nc1ccc(Nc2cc(-c3ccc(-n4cccn4)cc3)[nH]n2)c(C)c1`, 92.7% (inactive).
The result for `CN1CCC(n2cc(Nc3ncc4c(=O)n(-c5c(Cl)cccc5Cl)cc(Br)c4n3)cn2)CC1` reads -13.8% (active); that for `CS(=O)(=O)Nc1cc(-c2ccc3ncc(C#N)c(Nc4cccc(Cl)c4F)c3c2)cnc1Cl`, 0.143% (active).
On to `Cc1ccc(C2=NN(C)C(=O)C3(CCCC3)C2)cc1`, for which the growth was 77.8% (inactive).
Consider `O=S1SC(c2ccccc2)=NN1c1cc(F)cc(F)c1` (stereo not drawn), for which the growth is 32.2% (inactive).
The result for `C=C1C(=O)O[C@@H]2C[C@@H](C)[C@H](OC)CC(=O)[C@](C)(OC(C)=O)C[C@H](OC(=O)/C(C)=C\C)[C@@H]12` reads 69.3% (inactive); that for `CCCNNC(=O)c1ccc(-c2ccc(NC(=O)CCCCCCC(=O)N[C@H](C(=O)N3C[C@H](O)C[C@H]3C(=O)N[C@@H](C)c3ccc(-c4scnc4C)cc3)C(C)(C)C)cc2)cc1`, 18.1% (inactive).
The result for `O=S(=O)(Nc1ccc(I)cc1Cl)c1ccc(-c2cnc(C3CC3)o2)cc1` reads 9.69% (active); that for `CS(=O)(=O)c1ncc(-c2ccccc2)cn1`, 103% (inactive).
Take `CCCCCc1ccc(S(=O)(=O)Nc2cc(-c3csc(NC(=O)CN4CCN(CCO)CC4)n3)ccc2OC)cc1`: the growth was -40.5% (active).
Turning to `CN(C)S(=O)(=O)c1ccc(-c2nc(C(Cl)Cl)nc3cc(-c4ccccc4)nn23)cc1`, the growth was 71.1% (inactive).
Regarding `CCc1cccc2c3c(sc12)C(c1ccc(F)cc1)C(C#N)=C(/N=C/c1ccc(Cl)cc1)O3` (stereo not drawn), the growth was 7.08% (active).
As for `c1ccc(-c2c(-c3ccccc3)[n+](Cc3ccc4ccccc4c3)c(-c3ccccc3)n2Cc2ccc3ccccc3c2)cc1`, the growth was -59.9% (active).
For the compound `COc1cccc(O)c1/C=C(/C)c1ccc2c(OC)cccc2[o+]1`, the growth was 120% (inactive).
`CC[C@@H](CO)Nc1ccc2ncc(C#Cc3cncc(C(=O)Nc4ccc(CN5CCN(C)CC5)c(C(F)(F)F)c4)c3)n2n1`: the growth is -27.3% (active).
Regarding `Cn1cc(-c2nn3cc(-c4ccncc4)nc3s2)c2cc(Cl)ccc21`, the growth was -16% (active).
The result for `COc1cc(N=Cc2sc(Nc3nccs3)nc2O)cc(OC)c1OC` reads 82.8% (inactive); that for `Cc1ccc2ccc3ccc(C)nc3c2n1.Cc1ccc2ccc3ccc(C)nc3c2n1.Oc1c(Cl)cc(Cl)c2ccc(CN3CCCCC3)nc12.[Ru]`, -52.1% (active).
